The values below come from PubChem BioAssay (NCATS).

For experiment [1], the target named is Cellular tumor antigen p53 (Homo sapiens) (UniProt P04637). Kind of experiment: Primary qHTS for small molecule compounds that upregulate eGFP-tagged delta133p53alpha (in N-terminal) cells. (AID 2060322). Also: nearly all actives have a fitted effect of over 75% in size. Also: potency is read from the fitted curve at half-maximal effect.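 As to activation: cells pre-induced with doxycycline then dosed without doxycycline.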 The note with it: NCI-H358 eGFP-delta133p53alpha fluorescence, 24 h; activation: hits give high values. The method in brief: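 NCI-H358 cells pre-induced 24 h with 10 ng/ml doxycycline for eGFP-delta133p53alpha, plated dox-free and exposed 24 h at 37C to titrated compounds. Fixed, Hoechst-stained; gated GFP peak intensity by laser scanning cytometry, normalized to DMSO (0%) and 57.5 uM 5-azacytidine (100%).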
(In general: Quantitative high-throughput screening tests each substance at several concentrations.)

Experiment [2] has as its target Aldehyde dehydrogenase, mitochondrial (Homo sapiens) (UniProt P05091). Kind of experiment: qHTS for Inhibitors of the Aldehyde Dehydrogenase Family (ALDH2) Primary screen (AID 2061308). Also: nearly all actives have a fitted effect of over 55% in size. The note with it: ALDH2 enzyme inhibition qHTS, 1536-well; series mostly up to 56 µM.

Results filed as inconclusive are left out. Where a call stands in place of a potency, no number is given. Values without a mark were called inactive. Activity calls are given as the source filed them. Calls follow the shape of the dose curve; as a rule, active = well fitted curve in the direction sought with a large enough effect; inconclusive = small, poorly fitted or top-dose-only effect, or another doubt; inactive = no such curve, though single readings can be large; an effect the other way counts as inactive or inconclusive.

Sequence of Cellular tumor antigen p53 (Homo sapiens) (P04637 whole entry, looked up): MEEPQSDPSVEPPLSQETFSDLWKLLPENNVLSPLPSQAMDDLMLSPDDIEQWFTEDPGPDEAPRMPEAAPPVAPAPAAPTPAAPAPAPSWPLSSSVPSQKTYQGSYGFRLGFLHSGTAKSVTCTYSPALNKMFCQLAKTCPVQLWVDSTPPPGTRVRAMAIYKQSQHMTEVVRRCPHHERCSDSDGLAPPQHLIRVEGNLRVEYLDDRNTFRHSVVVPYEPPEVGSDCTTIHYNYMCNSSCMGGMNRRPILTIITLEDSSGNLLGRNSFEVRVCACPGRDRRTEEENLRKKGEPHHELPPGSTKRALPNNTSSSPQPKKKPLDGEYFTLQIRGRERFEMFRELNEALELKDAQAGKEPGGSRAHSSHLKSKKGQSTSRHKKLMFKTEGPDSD

Turning to `C=C1CCC2C(C)(COC3OC(COC(=O)CC(=O)O)C(O)C(O)C3O)CCCC2(C)C1CCC1=CCOC1=O` (stereo unspecified), the activation in experiment [1] was 8.4%. Moreover, the Potency entry in experiment [2] was “inactive”.

With `COc1cc([C@@H]2Oc3c(OC)cc(CCCO)cc3[C@@H]2CO[C@@H]2O[C@H](CO)[C@@H](O)[C@H](O)[C@H]2O)ccc1O`, in experiment [1], the activation was -9.16%. In addition, the Potency entry in experiment [2] is “inactive”.

Take `C=C[C@@]1(C)C=C2C(=O)C(O)=C3[C@](C)(C(=O)O)CC[C@@H]4C[C@]34[C@]2(O)C(=O)C1`: in experiment [1], the Potency was 6.59 µM (active). In experiment [2], the Potency result is “inactive”.

For `C[C@@H](OC(=O)/C=C/c1ccc(O)cc1)C1=C[C@]2(C=C[C@@H]3C(C(=O)O)=CO[C@@H](O[C@@H]4O[C@H](CO[C@@H]5O[C@H](CO)[C@@H](O)[C@H](O)[C@H]5O)[C@@H](O)[C@H](O)[C@H]4O)[C@@H]32)OC1=O`, the activation in experiment [1] is -5.34%. The Potency result in experiment [2] is “inactive”.

As to `CC1=CC(=O)CC(C)(C)C1/C=C/C(C)O[C@@H]1O[C@H](CO)[C@@H](O)[C@H](O)[C@H]1O[C@@H]1OC[C@](O)(CO)[C@H]1O` (stereo partly specified), in experiment [1], the activation is -2.68%. Moreover, the Potency result in experiment [2] is “inactive”.

On to `COC(=O)C1=CO[C@@H](O[C@@H]2O[C@H](CO)[C@@H](O)[C@H](O)[C@H]2O)[C@@H]2[C@@H](C)[C@@H](O)C[C@H]12`, for which the activation in experiment [1] was -11.5%. Moreover, the Potency result in experiment [2] is “inactive”.

In the case of `CC(=O)N1CCc2ccc(O)c(OC3OC(COC4OCC(O)(CO)C4O)C(O)C(O)C3O)c2C1Cc1ccc(O)cc1` (stereo unspecified), the activation in experiment [1] was -0.763%. In addition, the Potency entry in experiment [2] is “inactive”.

In the case of `CC(CO[C@@H]1O[C@H](COC(=O)/C=C/c2ccc(O)c(O)c2)[C@@H](O)[C@H](O)[C@H]1O)C1(O)COC(=O)C1` (stereo partly specified), the activation in experiment [1] is 6.87%. In addition, in experiment [2], the Potency entry is “inactive”.
